From PubChem BioAssay AID504332 (National Center for Advancing Translational Sciences (NCATS), 2011) come the findings set out here.

Screen size: about 350,000 compounds; about 31,000 (8.9%) were called active. Inconclusive results (about 15%) are left out. What follows is part of a selection rich in actives, with near analogues and random picks from the rest. Unmarked numbers belong to inactive results. The call rests on the fitted dose curve; in most records, active means well fitted inhibition curve with a large enough effect; inconclusive means small, poorly fitted or top-dose-only effect; inactive means no such curve, though single readings can be large or run the other way.
On the % scale 0 is the no-effect control and ±100 the full control effect; potency means the concentration at half of the fitted maximal effect.

Sequence of Histone-lysine N-methyltransferase EHMT2 (Homo sapiens) (Q96KQ7 913-1193 limits assumed): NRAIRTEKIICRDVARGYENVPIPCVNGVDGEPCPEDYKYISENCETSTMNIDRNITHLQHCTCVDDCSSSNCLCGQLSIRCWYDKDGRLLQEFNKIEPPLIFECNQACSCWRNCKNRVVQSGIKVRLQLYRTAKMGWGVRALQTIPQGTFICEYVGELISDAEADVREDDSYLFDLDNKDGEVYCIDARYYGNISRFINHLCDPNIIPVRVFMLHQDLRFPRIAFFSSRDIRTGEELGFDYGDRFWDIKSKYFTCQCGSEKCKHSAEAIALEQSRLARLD

The target of the test is Histone-lysine N-methyltransferase EHMT2 (Homo sapiens) (UniProt Q96KQ7). In words: qHTS Assay for Inhibitors of Histone Lysine Methyltransferase G9a. Further: nearly all actives have a fitted effect of over 75% in size. The settings on record: G9a H3K9 monomethylation, AlphaScreen, 2 h; series mostly up to 59 µM; activity, negative = inhibition: at the top concentration. The procedure, abridged:
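Quantitative HTS format: methyltransferase activity on a biotin-tagged H3K9 peptide is measured by AlphaScreen, using a rabbit anti-monomethyl-H3K9 antibody with streptavidin donor and anti-IgG acceptor beads. Final levels are 20 nM enzyme, 500 nM peptide, 20 uM SAM; 2 h RT.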
For `CCCC(=O)Nc1ccc2oc(-c3ccc(O)c(Br)c3)nc2c1`, the “activity, negative = inhibition” value is -0.852%.
Regarding `CCN1C(=O)[C@H]2[C@@H](c3ccc(-c4ccc(OC)cc4)cc3)N[C@@](Cc3ccccc3)(C(=O)OC)[C@H]2C1=O`, the “activity, negative = inhibition” value is -6.39% [at 2.33 µM].
Consider `Brc1ccccc1C1Nc2cccc3cccc(c23)N1`, for which the Potency is 44.7 µM (active).
Consider `CC1=C(C(=O)Nc2ccccc2)C(c2ccc(C)cc2)n2nc(SCc3ccccc3C)nc2N1` (centres undefined), for which the “activity, negative = inhibition” value is 9.21%.
Regarding `CCOC(=O)C1(C)NC(c2ccco2)C2C(=O)N(c3ccccc3)C(=O)C21` (centres undefined), the “activity, negative = inhibition” value was -5.49% [at 102 µM].
On to `Cc1cc(C)nc(S/C=C/C(=O)c2ccccc2)n1`, for which the Potency is 22.4 µM (active).
Consider `Cc1cn([C@H]2CC(F)[C@@H](CO)O2)c(=O)[nH]c1=O` (some centres undefined), for which the “activity, negative = inhibition” value was 8.73% [at 12.7 µM].
On to `CC(C)N(Cc1ccccc1)C(=O)COC(=O)c1ccccc1SCC(=O)N1CCCC1`, for which the “activity, negative = inhibition” value is -46.5% [at 0.501 µM].
Take `CCN(C(=O)c1sc2cc(OC)ccc2c1Cl)c1ccccc1`: the “activity, negative = inhibition” value is 52.3%.
In the case of `CCOc1ccc(NC(=O)COc2ccc(C(=O)N3CCC(C(N)=O)CC3)cc2OC)cc1`, the “activity, negative = inhibition” value is 4.45% [at 0.501 µM].
On to `CCOCc1nnc(NC(=O)CCS(=O)(=O)Cc2ccccc2)s1`, for which the Potency was 79.4 µM (active).
As for `NS(=O)(=O)c1ccc2nc(NC(=O)C3=COCCO3)sc2c1`, the “activity, negative = inhibition” value is 36.2%.
`COc1ccc(CCNC(=O)C(=O)NCC(c2ccco2)S(=O)(=O)c2cccs2)cc1OC` (centres undefined): the “activity, negative = inhibition” value is -0.762%.
On the same count and under the same terms, then `Cc1cc(C)cc(NC(=O)Cn2c(=O)c3ccccc3n3nncc23)c1`, with 6%; and `O=C(Nc1cccnc1)c1cc([N+](=O)[O-])ccc1Cl`, with -28.5% [at 102 µM]; and `Cc1cccc(NC(=O)c2cc3c(C)nn(-c4ccccc4)c3s2)c1`, with -1.38%.
On the same count and under the same terms, with `CC(=O)Nc1ccc(S(=O)(=O)Nc2ccc(N3CCOCC3)c(F)c2)cc1` the figure was -11.3%; with `COc1ccc(-c2nnc(SC(C)C(=O)NC3CC3)o2)cc1` (centres undefined), 3.83% [at 12.7 µM].
For the compound `COc1ccc(S(=O)(=O)Nc2c(C)n(C)n(-c3ccccc3)c2=O)cc1`, the “activity, negative = inhibition” value was -5.42%.
Consider `CC1=C(C)CC2C(=O)N(c3cccc4ccccc34)C(=O)C2C1` (centres undefined), for which the Potency was 7.94 µM (active).
On to `O=C(OCC(=O)N1CCc2ccccc21)C1CCCN1S(=O)(=O)c1ccc(Cl)cc1` (centres undefined), for which the “activity, negative = inhibition” value was 0.8% [at 2.33 µM].
Regarding `Cc1c(O)c(C)c2c(c1O)C(=O)C[C@@H](c1ccccc1)O2`, the activity, negative = inhibition is 17.8% [at 2.33 µM].
As to `O=C1CSC2(C(=O)N(Cc3ccccc3)c3ccccc32)N1c1cccc(F)c1` (centres undefined), the “activity, negative = inhibition” value was -26.1%.
With `COc1ccc(-c2ccc(=O)n(CC(=O)Nc3ccc(Br)cc3F)n2)cc1`, the “activity, negative = inhibition” value is 0.314%.
Take `N[C@@H](Cc1ccccc1)C(=O)N1CCOCC1`: the activity, negative = inhibition was 11.6% [at 2.33 µM].
As to `Cc1ccc(/C=C/C(=O)OCC(=O)Nc2cccnc2Cl)cc1`, the “activity, negative = inhibition” value was 5.18% [at 12.7 µM].
For `Cc1c(-c2ccccc2)cn2c1-c1ccc(C)n1CC2`, the Potency is 44.7 µM (active).
Take `CN1CCN(NC(=O)Nc2ccc(Br)cc2)CC1`: the activity, negative = inhibition was 10.4% [at 102 µM].
As for `NS(=O)(=O)c1ccc(CCNC(=O)COC(=O)COc2cccc(C(F)(F)F)c2)cc1`, the activity, negative = inhibition is -4.95% [at 12.7 µM].
As to `CCC(CC)c1nnc(NC(=O)C2CCN(C(=O)c3ccco3)CC2)s1`, the Potency is 3.98 µM (active).
Consider `CCOc1ccc(Nc2ncnc3scc(-c4ccc(OC)cc4)c23)cc1`, for which the activity, negative = inhibition is 2.22% [at 12.7 µM].
As to `O=C(NCc1ccc(Cl)cc1)c1cc2c(nc3sccn32)s1`, the Potency was 35.5 µM (active).
Regarding `COCCNC(=O)CSc1nc(-c2ccccc2)[nH]c1-c1ccc(C)cc1`, the “activity, negative = inhibition” value is -23.6%.
Same read-out and setting: with `Cc1ccc(NC(=O)c2cccc(S(=O)(=O)N3CCCc4ccccc43)c2)nc1` the figure was 17.3%.
On to `COc1ccc(CNCCCO)cc1OC`, for which the “activity, negative = inhibition” value is 5.75%.
Turning to `COc1cccc(/C=N\NC(=O)C2=NNC(=O)C2C)c1O` (centres undefined), the “activity, negative = inhibition” value was -6.03%.
Regarding `CCOc1ccc(-c2nonc2NC(=O)c2oc3ccc(CC)cc3c2C)cc1`, the “activity, negative = inhibition” value is 71.8%.
With `C=CCSc1nc2c(c(=O)[nH]c(=O)n2C)n1Cc1ccccc1`, the activity, negative = inhibition is 30.7% [at 102 µM].
As to `COc1cc(NC(=O)c2cc(C3CC3)nc3c2c(C)nn3-c2ccccc2)cc(OC)c1`, the “activity, negative = inhibition” value is 5.19%.
For the compound `CCC1(C)Cc2c(sc3nc(SC)nc(N)c23)CO1` (centres undefined), the “activity, negative = inhibition” value is 17.6%.
For `CCN1CCN(c2ccc(S(=O)(=O)N3CCCCC3)cc2NC(=O)Cc2c(Cl)cccc2Cl)CC1`, the “activity, negative = inhibition” value was 40% [at 102 µM].
As for `O=C(O)c1n[nH]nc1-c1ccccc1`, the Potency was 3.55 µM (active).
With `O=C(CSCc1cnn(-c2ccccc2)c1-n1cccc1)NCc1ccccc1Br`, the “activity, negative = inhibition” value was -6.39%.
Regarding `Cc1cccc(C)c1Nc1c(-c2ccccc2O)nc2ncccn12`, the “activity, negative = inhibition” value is -7.84% [at 12.7 µM].
With `CC1(C)CC(=O)C=C(c2ccc(Cl)c(C(F)(F)F)c2)C1`, the activity, negative = inhibition is -9.47% [at 0.501 µM].
As to `CC(=O)Nc1ccc(SC[C@H](Cc2ccccc2)N2CC[C@@H](C)CCC2=O)cc1`, the activity, negative = inhibition is -3.36% [at 0.501 µM].
For `O=C1CCCC2=C1C(c1ccccc1)n1c(s/c(=C/c3cccc(F)c3)c1=O)=N2` (centres undefined), the Potency is 10 µM (active).
Regarding `COc1ccc(/C=N/OCc2ccccc2C#N)c(OC)c1`, the “activity, negative = inhibition” value was 30% [at 102 µM].
In the case of `COc1ccc(NC(=O)CSc2ncnc3[nH]ncc23)cc1`, the activity, negative = inhibition was 6.21% [at 102 µM].
